Here are results for 85 compounds from PubChem BioAssay AID2130 (The Scripps Research Institute Molecular Screening Center, 2009).

Out of some 320,000 compounds screened, about 1,700 (0.53%) were called active. Many of the other results were omitted from the sample, so actives are more common in it than they were. Values without a mark were called inactive.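 How the source made its calls: active means inhibition above the campaign mean of all compounds plus 3 SD (cut at about 26% in these data); inactive means the rest.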

Chain of Protein phosphatase methylesterase 1 (Homo sapiens) (Q9Y570 whole entry, looked up): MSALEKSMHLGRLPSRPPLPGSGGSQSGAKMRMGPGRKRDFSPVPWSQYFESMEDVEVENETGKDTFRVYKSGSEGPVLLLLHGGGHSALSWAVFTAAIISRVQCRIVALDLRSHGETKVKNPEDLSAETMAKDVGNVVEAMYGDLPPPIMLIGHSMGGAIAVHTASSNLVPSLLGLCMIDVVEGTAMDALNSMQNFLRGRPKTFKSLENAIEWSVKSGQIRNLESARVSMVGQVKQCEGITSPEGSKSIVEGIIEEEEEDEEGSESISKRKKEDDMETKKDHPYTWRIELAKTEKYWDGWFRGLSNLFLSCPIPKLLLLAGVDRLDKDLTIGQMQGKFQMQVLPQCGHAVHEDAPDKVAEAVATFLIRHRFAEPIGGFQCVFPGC

The assay has as its target Protein phosphatase methylesterase 1 (Homo sapiens) (UniProt Q9Y570). The assay is described as follows: human PME-1 methylesterase blockers – biochemical, fluorescence polarization, FP-Rh probe, HTS, primary screen (AID 2130).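 Further: competitive labeling of PME-1 active site by serine hydrolase directed probe; 0% = PME-1 with DMSO and 100% = wells lacking PME-1 enzyme; inhibitors block probe labeling so polarization falls and inhibition rises.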 As to conditions: recombinant PME-1, FP-Rh probe fluorescence polarization; at 5.9 µM; active compounds read high. For orientation: Fluorescence polarisation rises when a labelled molecule tumbles more slowly, as on binding a larger partner.
With `COC(=O)C1=C(C)NC(=S)NC1c1ccc(OCC(=O)N2CC(C)OC(C)C2)c(OC)c1` (stereo not given), the inhibition was 4.05%.
Then `Cc1ccc(S(=O)(=O)n2cnc3ccccc32)c(C)c1`, with -0.58%; and `CCOC(=O)[C@H]1CCC[C@@H](NS(=O)(=O)c2ccc(NC(C)=O)cc2)C1`, with 1.52%; and `FC(F)(F)c1cccc(-c2nc(COc3ccc(Cl)cc3Cl)no2)c1`, with -0.04%.
`COc1cccc(NC(=O)Nc2nnc(N3CCCCC3C)s2)c1` (stereo not given): the inhibition is 43.8% (active).
To `COc1ccc(NS(=O)(=O)c2cc(C(=O)Nc3ccccc3C(=O)O)ccc2C)cc1` belongs -3.94%; to `CCOC(=O)C1(Cc2ccccc2C(F)(F)F)CCN(C(=O)c2cc(C)n(C)n2)CC1`, -3.56%.
To `CCOC(=O)Cc1c(C)nc2c(C#N)c(C)nn2c1C` belongs -0.83%.
For the compound `CCOc1ccc(S(=O)(=O)N(CC(=O)NCC(F)(F)F)Cc2ccco2)cc1`, the inhibition is -1.32%.
To `COc1cccc(C2Nc3cccc4cccc(c34)N2)c1` belongs 14.7%; to `CC(=O)c1c(C)n(-c2ccc(N(C)C)cc2)c2ccc(OCC(N)=O)cc12`, 26.2% (active).
Then `O=C(NCCCN1CCCCC1)C1CC(=O)N(CCc2ccccc2)C1` (stereo not given), with 0.2%.
To `COc1ccccc1-c1sc2ccccc2c1-c1ccc(C(C)=O)cc1` belongs 33.6% (active); to `O=S1(=O)CCOC[C@H](CC2CCCCC2)N1Cc1ccc(F)cc1`, 1.92%.
Regarding `CCOc1cc(C(=O)Nc2c(C)ccc3nsnc23)cc(OCC)c1OCC`, the inhibition was -3.07%.
Take `CCc1ccccc1OCC(=O)Nc1ccc(C)c(S(=O)(=O)N2CCCCCC2)c1`: the inhibition was -30.7%.
Then `CSCCC(NS(=O)(=O)/C=C/c1ccccc1)C(=O)N1CCC(C)CC1` (stereo not given), with 6.82%; and `Cc1ccc(NS(=O)(=O)c2ccc(N/N=C/c3ccccc3OCC(=O)O)c([N+](=O)[O-])c2)c(C)c1`, with 78.2% (active); and `COc1cnn(-c2ccc([N+](=O)[O-])cc2)c(=O)c1Cl`, with -4.7%.
As to `COC(=O)COc1cccc2c(=O)n(CC(=O)NCc3ccccc3)ccc12`, the inhibition was -7.45%.
To `O=C(O)c1ccccc1N=N/C(=N/Nc1cc(S(=O)(=O)O)ccc1O)c1ccccc1` belongs 13.7%; to `Cc1occc1C(=O)NC1CCCN(Cc2ccc(CC(C)C)cc2)C1` (stereo not given), 5.69%; to `O=C(NCCc1ccccn1)c1nc(Cn2cc([N+](=O)[O-])cn2)no1`, -4.02%.
As to `CC(=O)NC1=NN(C(C)=O)C(C)(c2ccc(Cl)s2)S1` (stereo not given), the inhibition is -1.89%.
Regarding `Oc1ccc(N=Cc2c(O)ccc3ccccc23)cc1`, the inhibition is 52.4% (active).
To `CCOc1cc(/C=N/NC(=O)c2cc(-c3ccccc3)nc3ccccc23)ccc1O` belongs -7.58%; to `O=C(Nc1ccccc1C(=O)N1CCOCC1)c1ccc(Cl)cc1`, -4.46%.
Then `Cc1ccc(-n2c(SCC(=O)N3CCC(C(=O)O)CC3)nc3ccccc3c2=O)cc1C`, with 5.62%; and `CCOC12CC(C)(C)CC(C)(CC3=C1C(=O)CC(C)(C)C3)C2` (stereo not given), with 2.34%.
In the case of `CCOC(=O)C1Sc2[nH]c(=O)sc2C(c2ccc(Cl)cc2)C1C(=O)OCC` (stereo not given), the inhibition is 9.44%.
Then `Cc1cc(=O)oc2cc(NC(=O)C3CC(=O)N(Cc4ccccc4)C3)ccc12` (stereo not given), with 7.03%; and `O=C(NNc1c2ccccc2nc2ccccc12)c1cc2ccccc2cc1O`, with 76.5% (active).
Then `COc1cccc(NC(=O)NCCN2CCCCC2)c1`, with 0.47%.
To `O=C(Oc1cccc(N2C(=O)C3C4c5ccccc5C(c5ccccc54)C3C2=O)c1)c1ccco1` (stereo not given) belongs 2.64%.
As for `Cc1cccc(Nc2nc(-c3ccccc3)cs2)n1`, the inhibition was 9.05%.
Then `N=c1n(CCc2ccccc2)c2ccccc2n1Cc1ccccc1F`, with -11%.
To `COc1ccc(NC(=O)CCNC(=O)Cn2cnc3sc4c(c3c2=O)CCCC4)cc1OC` belongs -4.87%.
To `COc1ccccc1OCCn1c(SCC(N)=O)nc2ccccc21` belongs -4.12%.
Consider `CCCOc1ccc(CN(CCO)CCO)cc1C(=O)OC`, for which the inhibition was 1.19%.
To `O=C(Nc1ccc(C(F)(F)F)cc1)c1cccc(-n2cnnn2)c1` belongs -9.13%; to `CCCCC(=O)Nc1nc(C)c(-c2csc(Nc3ccc(Cl)cc3)n2)s1`, 16.9%; to `CCc1nnc(NC(=O)c2sc3nc(C)cc(COC)c3c2N)s1`, -5.69%.
Regarding `CCCCCN(C(=O)CCC(=O)OCCOc1ccc(OC)cc1)c1c(N)n(CCCC)c(=O)[nH]c1=O`, the inhibition was -1.09%.
Then `O=S(=O)(c1cnccc1N1CCN(/N=C/c2ccc(Br)cc2)CC1)N1CCCCC1`, with 1.2%; and `O=c1c2ccccc2nc(N/N=C/c2ccccc2)n1O`, with -3.42%; and `COc1ccc(CC(=O)NC2CCSc3ccccc32)cc1OC` (stereo not given), with 8.44%.
Turning to `CCOC(=O)c1ccc(Nc2cc3ccccc3c(=O)[nH]2)cc1`, the inhibition was 51.5% (active).
For `COC(=O)CSc1nc2c(c(C3CC=CCC3)c1C#N)CCC2` (stereo not given), the inhibition is -1.86%.
In the case of `CCOc1ccc2nc(Nc3nc4ccc(NC(C)=O)cc4s3)sc2c1`, the inhibition is 50.7% (active).
For `O=S(=O)(NC1CCCC1)c1ccc(-n2cnnn2)cc1`, the inhibition was -6.91%.
Then `COc1ccc(CN(C(=O)CSc2nnc(-c3ccc(OC)c(OC)c3)o2)c2ccc(F)cc2)cc1`, with -0.21%; and `Cc1ccc(C2C3=C(Nc4[nH]n(-c5ccccc5)c(=O)c42)c2ccccc2C3=O)cc1` (stereo not given), with 36.4% (active); and `Cc1cc(NC(=O)COc2ccccc2C#N)no1`, with -1.79%.
Then `O=C(CCc1nnc2ccc(NCCCN3CCCC3=O)nn12)NCc1ccccc1Cl`, with -0.36%; and `COC/C=C/C1=CC2=CC(=O)C(C)(OC(=O)CCC(=O)OC)C(=O)C2=CO1` (stereo not given), with -1.35%.
Then `COc1ccc(Cn2nnc3c(=O)[nH]c(C4CCN(C(=O)c5ccccc5Cl)CC4)nc32)cc1`, with 10.2%; and `Cc1c(C(=O)N2CCCC2)c(S(=O)(=O)NCC(C)c2ccccc2)c(C)n1C` (stereo not given), with 4.76%.
Turning to `CCCCN(CCCC)CCNC(=O)CN1C(=O)COc2ccc(S(=O)(=O)N3CCOCC3)cc21`, the inhibition is -2.01%.
To `O=C(N/N=C/c1cccnc1)c1cc2ccccc2cc1O` belongs 12.5%; to `CCc1cccc(CC)c1NC(=O)COc1ccccc1C(=O)c1cc(C#N)c(=O)n(C2CCCCC2)c1`, 26.5% (active); to `Cc1cc(C(=O)OCC(=O)Nc2ccc(F)c(F)c2)c(C)o1`, -2.42%.
Then `COc1cc(/C=N/NC(=O)c2ccc(N3CCCC3=O)cc2)ccc1O`, with 5.91%.
Then `CC(=O)N1CCc2c(sc(NC(=O)CCS(=O)(=O)c3ccccc3)c2C#N)C1`, with -1.35%.
As to `CCOC(=O)N1CCN(C(=O)COCc2cc(-c3ccc4c(c3)OCO4)on2)CC1`, the inhibition was -4.28%.
To `O=S(=O)(NCCc1ccc(Cl)cc1)c1cccs1` belongs 6.08%; to `O=C(Nc1ccnn1C1CCN(Cc2cccc(OCCO)c2)CC1)C1CCCC1`, 4.32%.
Then `CCC(C)(C)N=C(NC#N)Nc1cccnc1`, with -2.16%; and `CCOC(=O)c1c(C)oc(C)c(C(=O)OCC)c1=O`, with 2.67%.
In the case of `O=C(CCC1CCCN(Cc2ccc(O)c(Cl)c2)C1)NCc1ccccc1F` (stereo not given), the inhibition was -1.64%.
Consider `COc1ccccc1-c1sc2ccccc2c1-c1ccc(Br)nc1`, for which the inhibition was -9.82%.
As to `O=S(=O)(Nc1ccccc1Cl)c1cccc2nsnc12`, the inhibition is -1.38%.
Then `Nc1nonc1-n1nnc(C(=O)N/N=C/c2c[nH]c3ccccc23)c1-c1ccccc1`, with 34.1% (active).
To `COC(=O)c1ccc(CN2C(=O)NC(c3ccccc3)(c3ccccc3)C2=O)o1` belongs 0.13%; to `CC(=O)c1c(C)n(-c2ccc(C)cc2)c2ccc(O)cc12`, -0.87%.
To `CSc1ncccc1C(=O)N1CCCC(CCC(=O)NCc2ccccc2F)C1` (stereo not given) belongs -3.09%.
Consider `O=C(CCn1nnc2ccccc21)OCC(=O)c1ccc([N+](=O)[O-])cc1`, for which the inhibition is -1.86%.
Regarding `FC(F)(F)c1nc(-c2ccccc2)ncc1-c1nnnn1-c1ccccc1`, the inhibition was -1.36%.
With `CC(=O)Nc1cccc(Nc2nc(-c3cccs3)nc3ccccc23)c1`, the inhibition was -31.9%.
Regarding `COc1ccc(C2Nc3ccccc3C(=O)N2Cc2ccccc2)cc1Cn1nnc2ccccc21` (stereo not given), the inhibition is 8.54%.
For the compound `Cc1ccc(NC(=O)N2CCC(c3nc4c(nnn4Cc4c(F)cccc4Cl)c(=O)[nH]3)CC2)cc1`, the inhibition was 4.6%.
`COc1ccc(CCNC(=O)/C(C#N)=C2\N=C(NC(=O)c3cccs3)c3ccccc32)cc1`: the inhibition is 28.2% (active).
Then `O=C(NCc1ccc(Cl)cc1)C1CCN(S(=O)(=O)c2cccs2)CC1`, with 11.3%; and `O=C(C(=O)N1CCc2ccccc2C1)c1c[nH]c2ccccc12`, with -0.44%; and `COc1ccc(CN(Cc2ccc(OC)cc2)C(=O)c2cccs2)cc1`, with 4.18%.
For the compound `Cc1cc(C)c(C)c(S(=O)(=O)Nc2ccc(O)cc2)c1C`, the inhibition is 6%.

Usually inhibition stands for the drop in the measured response relative to a control, in per cent.
